Experimental data published in PubChem BioAssay AID504339 (National Center for Advancing Translational Sciences (NCATS), 2011).
The campaign covered roughly 390,000 compounds. About 17,000 (4.4%) were called active. Inconclusive results (about 8%) are left out. Calls follow the shape of the dose curve; as a rule, active = well fitted inhibition curve with a large enough effect; inconclusive = small, poorly fitted or top-dose-only effect; inactive = no such curve, though single readings can be large or run the other way. The entries come from a sample that favours actives as a whole. A call without a number means that no potency is given here.

What follows are compounds tested against Lysine-specific demethylase 4A (Homo sapiens) (UniProt O75164) (assay: qHTS Assay for Inhibitors of JMJD2A-Tudor Domain). Settings: AlphaScreen JMJD2A-Tudor / H3K4me3 peptide binding; series mostly up to 114 µM.
Also: nearly all actives have a fitted effect of over 50% in size.
Potency is read from the fitted curve at half-maximal effect.

Chain of Lysine-specific demethylase 4A (Homo sapiens) (O75164 whole entry, looked up, the tested form may be a part): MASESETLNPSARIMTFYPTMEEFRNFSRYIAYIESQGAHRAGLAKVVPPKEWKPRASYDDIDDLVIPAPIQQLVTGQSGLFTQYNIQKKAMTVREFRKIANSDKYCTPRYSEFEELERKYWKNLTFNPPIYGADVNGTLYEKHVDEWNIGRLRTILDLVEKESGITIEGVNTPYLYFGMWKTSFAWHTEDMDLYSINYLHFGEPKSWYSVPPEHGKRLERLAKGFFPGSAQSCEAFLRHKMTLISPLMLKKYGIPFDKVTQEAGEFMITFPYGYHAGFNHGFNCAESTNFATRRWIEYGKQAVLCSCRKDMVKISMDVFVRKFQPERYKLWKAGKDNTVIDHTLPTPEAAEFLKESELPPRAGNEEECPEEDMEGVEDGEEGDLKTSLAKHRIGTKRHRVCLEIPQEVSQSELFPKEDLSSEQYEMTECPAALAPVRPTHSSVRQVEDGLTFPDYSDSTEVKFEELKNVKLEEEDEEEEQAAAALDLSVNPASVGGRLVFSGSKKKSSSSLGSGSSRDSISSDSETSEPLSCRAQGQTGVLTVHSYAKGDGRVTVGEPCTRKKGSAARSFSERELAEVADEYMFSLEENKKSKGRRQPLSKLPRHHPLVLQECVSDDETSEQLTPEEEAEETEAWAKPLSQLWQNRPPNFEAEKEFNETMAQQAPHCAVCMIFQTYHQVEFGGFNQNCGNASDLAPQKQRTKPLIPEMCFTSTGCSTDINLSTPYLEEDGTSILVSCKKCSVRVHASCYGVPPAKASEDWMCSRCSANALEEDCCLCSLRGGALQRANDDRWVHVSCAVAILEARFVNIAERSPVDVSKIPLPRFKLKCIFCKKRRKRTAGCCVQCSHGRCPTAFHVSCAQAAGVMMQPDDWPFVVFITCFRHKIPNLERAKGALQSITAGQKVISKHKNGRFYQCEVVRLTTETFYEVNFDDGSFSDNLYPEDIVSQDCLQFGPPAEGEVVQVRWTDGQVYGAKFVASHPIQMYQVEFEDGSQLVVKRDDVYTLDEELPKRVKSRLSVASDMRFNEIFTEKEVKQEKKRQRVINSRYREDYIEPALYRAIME

| SMILES | Potency |
| --- | --- |
| CC(Sc1nnc2c(n1)C1CCC2(C)C1(C)C)C(=O)Nc1ccccc1 (stereo unspecified) | inactive |
| CC1=C(c2ccc(F)cc2)S(=O)(=O)N=C1N1CCC(C(=O)NCCc2ccccc2C)CC1 | inactive |
| CCS(=O)(=O)N1Cc2ccccc2CC1C(=O)Nc1ccc(OC)cc1OC (stereo unspecified) | inactive |
| Cc1ccc(Cc2nc3ccccc3nc2SCC(=O)Nc2cccc(C(F)(F)F)c2)cc1 | inactive |
| COC(=O)CCNc1ccc2c(c1)OCCO2 | inactive |
| Nc1ccc2c(c1)C(=Cc1cccnc1)c1ccccc1-2 | 35.5 µM (active) |
| COc1cc2ccccc2cc1C(=O)Nc1cccc(-c2nc3ccccc3o2)c1 | inactive |
| Cc1ccc(/C=C(\C#N)C(=O)Nc2cc(C)ccc2C)cc1 | inactive |
| CC1CCN(S(=O)(=O)c2nnc(NC(=O)COc3ccccc3F)s2)CC1 | inactive |
| CCOc1ccc(/C(O)=C2/C(=O)C(=O)N(Cc3cccnc3)C2c2ccc(N(C)C)cc2)c(C)c1 (stereo unspecified) | 56.2 µM (active) |
| Cc1ccc(C)c(N2CCN(C(=O)Cn3nc(C)c4sc5ccccc5c4c3=O)CC2)c1 | 12.6 µM (active) |
| COc1ccccc1N1CCN(Cc2ccc(OC)c3ccccc23)CC1 | 3.16 µM (active) |
| Cc1c(Cl)cccc1NC(=O)C1CCCN(c2ncnc3onc(C)c23)C1 (stereo unspecified) | inactive |
| COC(=O)c1ccc(NC(=O)C23CC4CC(C2)CC(n2cnc(Cl)n2)(C4)C3)cc1 | 56.2 µM (active) |
| CCC(=O)N1c2ccccc2CC1C(=O)N1CCN(c2cccc(OC)c2)CC1 (stereo unspecified) | inactive |
| CC(=O)N1CCN(CC(=O)Nc2ccc(SC(F)F)cc2)CC1 | inactive |
| Cc1ccccc1Cn1nc(C)c(NC(=O)c2cc(-c3ccc(F)cc3)on2)c1C | inactive |
| CCc1ccccc1NC(=O)c1ccc2nc(CCc3ccccc3)oc2c1 | inactive |
| O=S(=O)(O)c1cc2onnc2c2ccccc12 | 50.1 µM (active) |
| Cc1ccc2cc(CCNC(=O)c3c(-c4ccccc4Cl)noc3C)c(=O)[nH]c2c1 | inactive |
| NC(=O)CSc1nc2c(oc3ccccc32)c(=O)n1Cc1ccccc1 | inactive |
| COc1cc(C)ccc1OCCSc1nc2ccc(NC(=O)c3ccc(C)cc3)cc2s1 | inactive |

| SMILES | Potency |
| --- | --- |
| C=CCOc1c(CNn2cn[nH]c2=S)cccc1OC | 3.55 µM (active) |
| COc1cc(CN2CCC(C(N)=O)CC2)ccc1OCc1ccccc1 | 50.1 µM (active) |
| CC(=O)N1CCCc2cc(S(=O)(=O)Nc3ccc(Cl)cc3F)ccc21 | inactive |
| Cc1ccc(NN=Nc2nc3c([nH]2)c(=O)n(C)c(=O)n3C)cc1 | 14.1 µM (active) |
| O=C(CSc1nnc(-c2ccccc2F)o1)Nc1cccc(C(F)(F)F)c1 | inactive |
| Cc1cccc(NC(=O)c2cccc(S(=O)(=O)N3CCCC3)c2)n1 | inactive |
| CCCCCn1c(CCCNC(=O)c2ccccc2OC)nc2ccccc21 | inactive |
| Cc1ccc(C)c(S(=O)(=O)c2nnn3c2nc(N2CCOCC2)c2sccc23)c1 | inactive |
| Cn1nnnc1SCC(=O)N1CCN(Cc2ccccc2)CC1 | inactive |
| CCc1ccc(NC(=O)CN2CCSc3ccc(S(=O)(=O)N4CCCC4)cc32)cc1 | inactive |
| C=CCNC(=O)c1ccc2nc(-c3ccco3)c(-c3ccco3)nc2c1 | inactive |
| CCc1ccccc1NC(=O)CSc1nc(C)c(C(=O)Nc2ccccc2)c(-c2ccc(Cl)cc2)c1C#N | inactive |
| CCc1cccc(C)c1Nc1c(-c2ccc(N(C)C)cc2)nc2ncccn12 | 35.5 µM (active) |
| O=C(c1ccc(Cl)cc1)c1ccc(OCC(O)CN2CCCCC2)cc1 (stereo unspecified) | inactive |
| Cc1cc(C)nc(S/C=C/C(=O)c2ccccc2)n1 | inactive |
| CC(Cc1cccs1)N(Cc1ccc(Cl)cc1)C(=O)c1ccncc1 (stereo unspecified) | inactive |
| O=C(COc1ccc(Cl)cc1)NCCC1=CCCCC1 | inactive |
| COc1ccc(CC(=O)Nc2ccc(-c3nc4ccccc4s3)c(C)c2)cc1 | inactive |
| CCOc1ccccc1CNC(=O)C1CCCN(S(=O)(=O)c2ccc3c(ccn3C)c2)C1 (stereo unspecified) | inactive |
| O=C(NCc1ccc(F)cc1)c1ccc2nc(N3CCCCC3)sc2c1 | inactive |
| CCC(=O)Nc1ccccc1-c1nc2ccccc2n(CC(=O)Nc2ccc(C)c(C)c2)c1=O | inactive |
| O=C(NCc1cccnc1)C(=O)NCC(c1cccnc1)N1CCN(c2ccccc2)CC1 (stereo unspecified) | inactive |

| SMILES | Potency |
| --- | --- |
| COc1ccc(NC(C)=O)cc1NC(=O)CN1CCN(c2ccc(F)cc2)CC1 | inactive |
| CCOc1c(CNCc2ccc(C(=O)O)cc2)cccc1OC | inactive |
| O=C(NCC12CC3CC(CC(C3)C1)C2)c1cc2nc(-c3ccccc3)cc(C(F)(F)F)n2n1 | inactive |
| COC(=O)c1ccccc1NC(=O)c1cnn(-c2ccc(F)cc2)c1-n1cccc1 | inactive |
| CCOC(=O)c1c(NC(=O)CSc2nnc(Cc3csc(N)n3)n2C)sc(C)c1C | 39.8 µM (active) |
| Cc1ccccc1Nc1nn2c(=O)c3ccc(C(=O)NCCc4ccc(Cl)cc4)cc3nc2s1 | inactive |
| Cc1cccc(N=Nc2c(O)[nH]c3ccc(F)cc23)c1 | inactive |
| COc1ccc(C)cc1Nc1nc(C)nc2c1oc1ccccc12 | 17.8 µM (active) |
| Cc1cc(N=Nc2ccc3ccccc3c2)ccc1O | 44.7 µM (active) |
| Cc1cccn2c(=O)c(C(=O)NC(C)c3ccccc3)cnc12 (stereo unspecified) | inactive |
| Clc1cccc(Cl)c1OCCOCCNCc1ccccc1 | 20 µM (active) |
| Cc1cc(C)nc(N(C#N)CC(=O)Nc2ccccc2)n1 | inactive |
| COc1cccc(NC(=O)c2ccc3nc(CCc4ccccc4)oc3c2)c1 | inactive |
| COc1ccc(NC(=O)NCc2ccc3c(c2)OCO3)c(OC)c1 | inactive |
| CN1CCN(CCCNC(=O)c2ccc(/C=C3\Oc4ccccc4N(Cc4ccc(Cl)cc4)C3=O)cc2)CC1 | inactive |
| O=C(CC1Oc2ccc(Cl)cc2NC1=O)NCc1ccccc1 (stereo unspecified) | inactive |
| COc1ccc(Cl)cc1N(C)C(=O)c1cc2c(=O)oc3ccc(C)cc3c2s1 | inactive |
| CC1(C)CC(=O)C=C(N2CCOCC2)C1 | inactive |
| C=CS(=O)c1sc(Cl)c(N2CCOCC2)c1[N+](=O)[O-] (stereo unspecified) | 50.1 µM (active) |
| Cc1c(-c2cccc(NC(=O)C(C)(C)C)c2)nc2ncccn12 | inactive |
| COc1ccc(CNc2nc(-c3ccc(Cl)cc3)cc(C(F)(F)F)n2)cc1 | inactive |
| O=C(CSC1=Nc2ccccc2C2=NC(c3ccccc3)C(=O)N12)NCC1CCCO1 (stereo unspecified) | inactive |
